Assay [1] in a line: Nuclear factor erythroid 2-related factor 2/antioxidant responsive element (Nrf2/ARE) small molecule agonists: qHTS cell viability counter screen in human keratinocytes (AID 1919968; active = well fitted curve in the direction sought with a large enough effect in the repeat runs; an effect the other way counts as inactive or inconclusive; note: nearly all actives have a fitted effect of over 55% in size). Put shortly:
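In human HaCaT keratinocytes stably expressing an ARE-driven luciferase, compound exposure lasted 23 h at 37 C under 5% CO2. Viable cells are quantified with a protease-based fluorogenic reagent (CellTiter-Fluor) read 1 h after addition.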
A general note: qHTS replaces the single test concentration by a dilution series.

Assay [2] is described as follows: Nuclear factor erythroid 2-related factor 2/antioxidant responsive element (Nrf2/ARE) small molecule agonists: luciferase reporter gene qHTS assay in human keratinocytes (AID 1919969). Note: nearly all actives have a fitted effect of over 35% in size. Note: potency is the fitted concentration of half-maximal effect. For orientation: A reporter such as luciferase makes a cellular process visible.
Assay [3] concerns the target Gonadotropin-releasing hormone receptor (Homo sapiens) (UniProt P30968). Kind of assay: Human gonadotropin-releasing hormone receptor (GnRHR) small molecule agonists, calcium flux assay in GnRHR-HEK293 cells (AID 1920063). Note: nearly all actives have a fitted effect of over 35% in size. In short, it runs like this:
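Intracellular calcium rise is the read-out: engineered human GnRHR HEK293 cells, dye-loaded, are exposed to DMSO-dissolved compounds and fluorescence at Ex/Em 480/540 is tracked for 3 min.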
For orientation: Calcium flux is commonly read through the fluorescence of an indicator in the cells.

Assay [4] deals with KiSS-1 receptor (Homo sapiens) (UniProt Q969F8). Put plainly: Human kisspeptin (KISS1R) small molecule agonists, calcium flux assay in KISS1R-HEK293 cells (AID 1920064; active = well fitted curve in the direction sought with a large enough effect in the repeat runs; an effect the other way counts as inactive or inconclusive). In short, it runs like this:
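Concentration-response testing used 15 concentrations in triplicate on human KISS1R-expressing HEK293 cells. Calcium-dependent fluorescence (Ex/Em 480/540) was followed kinetically for 3 min after compound transfer.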

A short description of assay [5]: G protein-coupled receptor (GPCR) small molecule agonists, calcium flux assay: HEK293 wild type cell line counter screen (AID 1920065). In short, it runs like this: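 Fluorescence intensity signals activation. After overnight (18 h) culture and a 1 h calcium dye load at 37 C, compounds are added by pin tool and the plate read at 480/540 nm for 3 min in 1 s steps.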

Assay [6] can be described thus: p53 small molecule agonists, cell-based qHTS assay with human liver microsomes (AID 1963577). In short, it runs like this: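 p53RE-bla cells, 4,000/well, compound added after 5 h, with human liver microsomes 0.5 mg/mL and NADPH 0.5 mg/mL final; 16 h at 37 C, then LiveBLAzer 2 h RT, fluorescence.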
A short description of assay [7]: p53 small molecule agonists, cell-based qHTS assay with rat liver microsomes (AID 1963578). Put shortly: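 p53RE-bla cells, 4,000/well, pre-incubated 5 h, then given compounds plus rat liver microsomes (0.5 mg/mL final) and NADPH (0.5 mg/mL final). Incubation 16 h at 37 C; beta-lactamase reporter read by LiveBLAzer fluorescence after 2 h at room temperature.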
Assay [8] in a line: p53 small molecule agonists, cell-based qHTS assay with human liver microsomes: qHTS cell viability counter screen (AID 1963579). Note: nearly all actives have a fitted effect of over 45% in size. Put shortly:
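p53RE-bla cells, 4,000/well, dosed 5 hours after plating, with human liver microsomes (0.5 mg/mL final) plus NADPH (0.5 mg/mL final), 16 hours at 37 C. Viability read as CellTiter-Glo luminescence after 30 min at room temperature.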

A short description of assay [9]: p53 small molecule agonists, cell-based qHTS assay with rat liver microsomes: qHTS cell viability counter screen (AID 1963580). Note: nearly all actives have a fitted effect of over 45% in size. Put shortly:
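Rat liver microsome (0.5 mg/mL final) and NADPH (0.5 mg/mL final) co-incubation with compounds for 16 h at 37 C on HCT-116 p53RE-bla cells; cytotoxicity taken from intracellular ATP luminescence.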

A short description of assay [10]: p53 small molecule agonists, cell-based qHTS assay (AID 1963582; active = well fitted activation curve with a large enough effect in the signal ratio in the repeat runs, not every such curve was filed as active; the % refers to the signal ratio). In short, it runs like this: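 After plating, p53RE-bla cells sat 5 h in the incubator; compounds or DMSO vehicle were pinned in; a 16 h incubation at 37 C followed; FRET substrate was added and, 2 h later at RT, fluorescence was measured.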
Assay [11] deals with 5-hydroxytryptamine receptor 2A (Homo sapiens) (UniProt P28223). Kind of assay: 5-hydroxytryptamine receptor 2A (HTR2A) small molecule antagonists, cell-based qHTS assay (AID 1963586). Note: nearly all actives have a fitted effect of over 45% in size. Put shortly: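 CHO cells stably expressing human HTR2A were plated for 18 h at 37 C, then loaded with calcium dye for 1 h. Compounds were preincubated 5 min at room temperature before DOI (4 nM solution) was added. Kinetic fluorescence was read for 3 min.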

Assay [12] has the same target. Put plainly: 5-hydroxytryptamine receptor 2A (HTR2A) small molecule agonists, cell-based qHTS assay (AID 1963587). Note: nearly all actives have a fitted effect of over 30% in size. In short, it runs like this: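 Kinetic calcium-flux fluorescence (2 min, 1 sec intervals) after compound addition in agonist mode. HTR2A-CHO cells were cultured 18 h, then dye-loaded 1 h at 37 C.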
The target in assay [13] is Muscarinic acetylcholine receptor M1 (Homo sapiens) (UniProt P11229). Kind of assay: Cholinergic receptor muscarinic 1 (CHRM1) small molecule antagonists, cell-based qHTS assay (AID 1963588). Note: nearly all actives have a fitted effect of over 40% in size. Put shortly: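 Compounds were tested at 15 concentrations in three independent runs. Dye-loaded CHRM1-CHO cells were exposed 5 min at room temperature before stimulation by acetylcholine added at 50nM. Intracellular calcium was read kinetically on FDSS for 3 min.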

The target is the same in assay [14]. Put plainly: Cholinergic receptor muscarinic 1 (CHRM1) small molecule agonists, cell-based qHTS assay (AID 1963589). Note: nearly all actives have a fitted effect of over 35% in size. In short, it runs like this:
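Fluorescent calcium dye reports M1 activation in stably transfected CHO cells. Compounds, 15 concentrations, added after 1 h dye loading at 37 C; kinetic reading at 1 sec intervals.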

Assay [15] is described as follows: cAMP Responsive Elements (CRE) small molecule agonists, cell-based qHTS assay (AID 1963590). In short, it runs like this:
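Compound exposure lasted 3 h at 37 C/5% CO2 in CRE-bla HEK 293T cells grown in assay medium with 10% dialyzed FBS and 25 mM HEPES. Reporter signal came from LiveBLAzer B/G FRET substrate, 2 h, room temperature.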

For assay [16], the target named is D(2) dopamine receptor (Homo sapiens) (UniProt P14416). Kind of assay: Dopamine D2 receptor (DRD2) small molecule agonists, cell-based qHTS assay (AID 1963594). Note: nearly all actives have a fitted effect of over 35% in size. In short, it runs like this:
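cAMP accumulation in DRD2-HEK293 cells measured by HTRF after 1 h detection; compounds added 10 min before NKH477 (200nM […]) forskolin-analogue stimulation, 30 min at room temperature, with Ro20-1724 present at 0.1 mM final.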

Assay [17] shares this target. Kind of assay: Dopamine D2 receptor (DRD2) small molecule antagonists, cell-based qHTS assay (AID 1963595; active = well fitted inhibition curve with a large enough effect in the signal ratio in the repeat runs, with a control signal flat; the % refers to the signal ratio). Put shortly:
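Human DRD2 antagonist qHTS measuring cAMP by HTRF. The cells are exposed to compound for 10 min, then to NKH477 (200 nM) and quinpirole (12 nM) for 30 min at RT, with Ro20-1724 (0.1 mM) present throughout.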

For assay [18], the target named is Beta-2 adrenergic receptor (Homo sapiens) (UniProt P07550). Kind of assay: Adrenergic beta2 receptor (ADRB2) small molecule antagonists, cell-based qHTS assay (AID 1963592). Note: series mostly up to about 92 µM; nearly all actives have a fitted effect of over 50% in size. In short, it runs like this: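 Assay format: CHO-ADRB2 cells, 18-20hr seeding at 37C/5% CO2, then compound plus 1nM isoproterenol agonist mix for 0.5hr RT. Homogeneous time-resolved fluorescence cAMP detection after 1hr, expressed as 665/615 nm ratio.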

The nature of assay [19]: cAMP Responsive Elements (CRE) small molecule antagonists, cell-based qHTS assay (AID 1963591; active = well fitted inhibition curve with a large enough effect in the signal ratio in the repeat runs, not every such curve was filed as active; the % refers to the signal ratio). Put shortly: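 Stimulation used NKH477 at a final 0.25 uM for 3 h in compound-treated CRE-bla HEK293T cells, seeded 18 h beforehand. Reporter activity was measured with LiveBLAzer B/G FRET substrate after 2 h at room temperature.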

Each structure is given as a SMILES string. A number with no mark means an inactive call. Inconclusive results are not listed. Calls of active or inactive are those of the source. Unless noted, calls come from the whole dose curve.
% is set by controls: 0 for no effect and ±100 for the full control effect.

Chain of D(2) dopamine receptor (Homo sapiens) (P14416 whole entry, looked up): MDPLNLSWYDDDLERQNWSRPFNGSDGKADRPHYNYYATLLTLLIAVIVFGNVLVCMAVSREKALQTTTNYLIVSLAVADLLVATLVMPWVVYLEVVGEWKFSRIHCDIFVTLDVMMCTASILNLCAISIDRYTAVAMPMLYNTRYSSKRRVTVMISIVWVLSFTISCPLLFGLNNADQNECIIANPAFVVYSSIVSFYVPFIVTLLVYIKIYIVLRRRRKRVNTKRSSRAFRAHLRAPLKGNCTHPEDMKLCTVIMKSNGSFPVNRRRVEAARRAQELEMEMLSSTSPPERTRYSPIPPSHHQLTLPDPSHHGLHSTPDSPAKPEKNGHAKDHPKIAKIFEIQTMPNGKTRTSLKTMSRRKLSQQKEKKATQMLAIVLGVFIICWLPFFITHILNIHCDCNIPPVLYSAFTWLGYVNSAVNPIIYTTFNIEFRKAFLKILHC
Chain of Beta-2 adrenergic receptor (Homo sapiens) (P07550 whole entry, looked up): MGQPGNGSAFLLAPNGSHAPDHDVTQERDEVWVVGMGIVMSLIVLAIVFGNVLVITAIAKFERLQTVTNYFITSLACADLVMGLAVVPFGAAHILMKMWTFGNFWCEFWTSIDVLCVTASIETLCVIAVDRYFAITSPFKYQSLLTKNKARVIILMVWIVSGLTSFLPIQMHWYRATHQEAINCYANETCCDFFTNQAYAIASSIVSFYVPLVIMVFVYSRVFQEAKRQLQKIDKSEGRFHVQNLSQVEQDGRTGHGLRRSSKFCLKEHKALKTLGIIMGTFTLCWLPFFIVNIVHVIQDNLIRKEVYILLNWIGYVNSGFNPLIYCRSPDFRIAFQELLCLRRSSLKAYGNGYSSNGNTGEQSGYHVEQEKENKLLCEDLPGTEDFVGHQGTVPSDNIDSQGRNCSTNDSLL
Chain of 5-hydroxytryptamine receptor 2A (Homo sapiens) (P28223 whole entry, looked up): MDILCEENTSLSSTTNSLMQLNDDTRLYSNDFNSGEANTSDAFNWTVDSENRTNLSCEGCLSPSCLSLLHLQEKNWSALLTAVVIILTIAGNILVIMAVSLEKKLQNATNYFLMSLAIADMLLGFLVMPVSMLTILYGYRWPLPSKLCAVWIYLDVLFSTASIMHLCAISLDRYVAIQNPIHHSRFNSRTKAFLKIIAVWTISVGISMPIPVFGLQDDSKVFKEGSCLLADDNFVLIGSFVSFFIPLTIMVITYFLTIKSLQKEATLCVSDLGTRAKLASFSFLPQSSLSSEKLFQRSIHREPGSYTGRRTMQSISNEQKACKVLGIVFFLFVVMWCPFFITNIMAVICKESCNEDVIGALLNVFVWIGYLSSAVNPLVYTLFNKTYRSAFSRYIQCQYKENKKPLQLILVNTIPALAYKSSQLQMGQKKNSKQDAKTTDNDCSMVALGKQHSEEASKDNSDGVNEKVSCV
Chain of KiSS-1 receptor (Homo sapiens) (Q969F8 whole entry, looked up): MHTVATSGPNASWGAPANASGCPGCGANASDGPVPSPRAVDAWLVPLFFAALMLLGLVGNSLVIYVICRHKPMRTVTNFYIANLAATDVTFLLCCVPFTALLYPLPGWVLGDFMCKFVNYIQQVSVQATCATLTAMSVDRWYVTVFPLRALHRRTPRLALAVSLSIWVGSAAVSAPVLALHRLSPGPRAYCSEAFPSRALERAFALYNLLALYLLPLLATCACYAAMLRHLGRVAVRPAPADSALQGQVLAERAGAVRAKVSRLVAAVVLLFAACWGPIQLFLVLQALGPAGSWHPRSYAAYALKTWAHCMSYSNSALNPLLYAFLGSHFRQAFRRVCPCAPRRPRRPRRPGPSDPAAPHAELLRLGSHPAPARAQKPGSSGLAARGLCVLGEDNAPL
Chain of Muscarinic acetylcholine receptor M1 (Homo sapiens) (P11229 whole entry, looked up): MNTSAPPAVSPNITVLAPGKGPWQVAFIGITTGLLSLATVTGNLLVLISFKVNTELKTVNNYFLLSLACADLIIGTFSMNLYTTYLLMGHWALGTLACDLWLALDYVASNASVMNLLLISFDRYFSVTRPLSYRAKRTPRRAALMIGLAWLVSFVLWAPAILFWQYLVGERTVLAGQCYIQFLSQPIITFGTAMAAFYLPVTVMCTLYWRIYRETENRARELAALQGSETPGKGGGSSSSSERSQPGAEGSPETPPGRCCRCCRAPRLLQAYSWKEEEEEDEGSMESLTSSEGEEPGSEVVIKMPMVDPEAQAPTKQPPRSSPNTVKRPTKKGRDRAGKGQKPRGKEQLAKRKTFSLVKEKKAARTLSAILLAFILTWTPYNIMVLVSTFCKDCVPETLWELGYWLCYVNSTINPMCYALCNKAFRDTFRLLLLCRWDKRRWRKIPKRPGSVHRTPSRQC
Chain of Gonadotropin-releasing hormone receptor (Homo sapiens) (P30968 whole entry, looked up): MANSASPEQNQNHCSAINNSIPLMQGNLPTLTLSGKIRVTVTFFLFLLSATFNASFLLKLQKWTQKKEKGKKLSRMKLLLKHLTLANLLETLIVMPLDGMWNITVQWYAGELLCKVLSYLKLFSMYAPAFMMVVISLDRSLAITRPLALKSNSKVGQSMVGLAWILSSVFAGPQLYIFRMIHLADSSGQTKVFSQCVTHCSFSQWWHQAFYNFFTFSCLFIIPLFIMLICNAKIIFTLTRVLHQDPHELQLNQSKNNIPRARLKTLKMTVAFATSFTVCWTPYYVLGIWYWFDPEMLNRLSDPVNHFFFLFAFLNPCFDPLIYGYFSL

`Oc1ccc(Nc2ccccc2)cc1`: the Potency result in assay [1], in assay [3], in assay [6], in assay [7], in assay [8] and in [9] was “inactive” each time. Also, the Potency result in [10], in [11], in assay [12], in [13], in assay [14] and in [15] was “inactive” each time. The Potency result in assay [16] and in [17] was “inactive” each time. Moreover, the Potency in assay [2] was 61.1 µM (active). Moreover, the result in [4] and in [5] was inactive.

As for `CCCCCCCCCCCBr`, the Potency entry in [1], in [2], in assay [3], in assay [6], in assay [7] and in assay [8] was “inactive” throughout. The Potency entry in assay [9], in assay [10], in assay [11], in [12], in assay [13] and in assay [14] was “inactive” throughout. Besides, the Potency entry in assay [15], in [18], in [16] and in [17] was “inactive” throughout. For the same compound, the outcome in [4] and in [5] was inactive.

With `O=C1c2ccccc2C(=O)c2cc(Cl)ccc21`, the results for the activity change, negative = cytotoxicity in assay [1], in assay [8] and in assay [9] were -4.18% [at 8.39 µM], 3.98% [at 5.99 µM] and 0.229% [at 5.99 µM], respectively. For the same compound, in assay [2], the activity, positive = activation is 3.42% [at 8.39 µM]. Further, the activity change in assay [3] was -1.12% [at 5.22 µM, hits give high values]. Moreover, the activation in assay [4] is -0.408% [at 6.97 µM]; in [5] it was -1.07% [at 5.23 µM]; in [6], -0.0412% [at 5.99 µM]; in assay [7] it was 1.77% [at 5.99 µM]; in [10], -0.497% [at 5.99 µM]; in [12], -2.59% [at 7.02 µM]. The activation was -0.206% [at 6.97 µM] in assay [14] and 1.23% [at 8.39 µM] in [16]. Besides, the activity, negative = inhibition in [11] is 0.237% [at 5.62 µM]; in assay [13], -8.9% [at 5.58 µM]. The activity change, negative = inhibition in assay [19] was -1.91% [at 8.39 µM]; in [18], -7.09% [at 8.39 µM]; in assay [17], -1.19% [at 8.38 µM].

Take `N#CC1(N)CCCCC1`: the Potency entry in assay [1], in [2], in [3], in assay [6], in [7] and in [8] was “inactive” each time. In addition, the Potency entry in assay [9], in [10], in [11], in assay [12], in assay [13] and in [14] was “inactive” each time. In addition, the Potency result in assay [15], in assay [19], in assay [18] and in assay [17] was “inactive” each time. Besides, the result in assay [4] and in [5] was inactive.

`C=COC(=O)C(C)(CC)CCC(C)C` (centres undefined): the Potency entry in [1], in [2], in [3], in assay [6], in assay [7] and in [8] was “inactive” throughout. Besides, the Potency entry in assay [9], in assay [10], in assay [11], in [12], in assay [13] and in assay [14] was “inactive” in each case. Besides, the Potency entry in [15], in [19] and in assay [16] was “inactive” throughout. Further, the result in assay [4] and in assay [5] was inactive.

Take `CC(=O)OC1CCC(C(C)(C)C)CC1` (centres undefined): the Potency result in assay [1], in [2], in [3], in assay [6], in assay [7] and in assay [8] was “inactive” each time. In addition, the Potency entry in assay [9], in assay [10], in assay [11], in assay [12], in assay [13] and in assay [14] was “inactive” in each case. The Potency entry in [18], in [16] and in assay [17] was “inactive” throughout. Moreover, the result in assay [4] and in assay [5] was inactive.

Regarding `C[C@]12CCC(=O)C=C1CC[C@@H]1[C@@H]2CC[C@@]2(C)[C@H]1CC[C@]2(O)C(=O)CO`, the Potency entry in assay [1], in [2], in [3], in [6], in assay [7] and in assay [8] was “inactive” in each case. In addition, the Potency result in [9], in [10], in assay [11], in assay [12], in [13] and in [14] was “inactive” throughout. In addition, the Potency result in [18] and in [16] was “inactive” each time. For the same compound, the result in [4] and in [5] was inactive.

As for `CN(C)CCOCCN(C)CCO`, the Potency entry in [1], in assay [2], in [3], in assay [6], in [7] and in [8] was “inactive” each time. Besides, the Potency result in [9], in [10], in [11], in [12], in assay [14] and in assay [15] was “inactive” throughout. Also, the Potency entry in [19], in assay [18], in assay [16] and in assay [17] was “inactive” each time. Moreover, the outcome in assay [4] and in assay [5] was inactive.

Values taken from PubChem BioAssay (Tox21).
